The source of these data is PubChem BioAssay (NCATS).

One experiment concerns MCC-13. The experiment can be described thus: qHTS assay to identify novel small-molecules to repurpose for Merkel cell carcinoma treatment (AID 1296009). Further: nearly all actives have a fitted effect of over 60% in size. To be noted: MCC and control cell lines, CellTiter-Glo viability, 72 h; series mostly up to 46 µM. The method in brief:
(§1)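 Cells were treated for 72 hr at 37 degree celsius with compounds in 8- or 11-point dose response. Viability was read by CellTiter-Glo luminescence, normalized to no-cell (cytotoxicity) and DMSO controls.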
On the technique in general: qHTS replaces the single test concentration by a dilution series.

The test system of the next experiment is MCC-26. Described as above. To be noted: MCC and control cell lines, CellTiter-Glo viability, 72 h; series mostly up to 46 µM. The method in brief: as §1
In general terms: In ATP-based viability assays light output follows the ATP content of the culture.

A further experiment concerns MKL-1. The experiment is described as above. Conditions: MCC and control cell lines, CellTiter-Glo viability, 72 h; series mostly up to 46 µM. The method in brief: as §1
The test system of the next experiment is MKL-2. The experiment is described as above. To be noted: MCC and control cell lines, CellTiter-Glo viability, 72 h; series mostly up to 46 µM. Summed up:
as §1

Another experiment has as its system UISO. Described as above. Conditions: MCC and control cell lines, CellTiter-Glo viability, 72 h; series mostly up to 46 µM. Summed up:
as §1

In the next experiment the test system is WaGa. The experiment is described as above. To be noted: MCC and control cell lines, CellTiter-Glo viability, 72 h; series mostly up to 46 µM. The method in brief: as §1
The subject of another experiment is C33A. In words: Primary qHTS to identify gynecologic anti-cancer compounds using libraries of approved drugs and bioactive compounds (AID 1345084). Further: nearly all actives have a fitted effect of over 55% in size. To be noted: Gynecologic cancer cell panel viability, ATPlite luminescence, 48 h; series mostly up to 57.5 µM. Summed up:
(§2)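 Measured: luminescence after ATPlite addition (15 min, RT). Exposure: 48 h, 37 C, 5% CO2.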

Another experiment has as its system CASKI. The experiment is described as above. Conditions: Gynecologic cancer cell panel viability, ATPlite luminescence, 48 h; series mostly up to 57.5 µM. Summed up:
as §2

A further experiment deals with Es-2. The experiment is described as above. To be noted: Gynecologic cancer cell panel viability, ATPlite luminescence, 48 h; series mostly up to 57.5 µM. The method in brief:
as §2

A further experiment concerns HeLa. Described as above. Conditions: Gynecologic cancer cell panel viability, ATPlite luminescence, 48 h; series mostly up to 57.5 µM. The method in brief: as §2
A further experiment relates to Hek293T. The experiment is described as above. Conditions: Gynecologic cancer cell panel viability, ATPlite luminescence, 48 h, control line for the selectivity index; series mostly up to 57.5 µM. Summed up: as §2
In another experiment the test system is JEG-3. Described as above. Conditions: Gynecologic cancer cell panel viability, ATPlite luminescence, 48 h; series mostly up to 57.5 µM. Summed up: as §2
For a further experiment, the system named is OV90. Described as above. Conditions: Gynecologic cancer cell panel viability, ATPlite luminescence, 48 h; series mostly up to 57.5 µM. Summed up:
as §2

A further experiment deals with PA-1. The description is as above. To be noted: Gynecologic cancer cell panel viability, ATPlite luminescence, 48 h; series mostly up to 57.5 µM. Summed up:
as §2

The test system of the next experiment is Tov-21-G. The experiment is described as above. Conditions: Gynecologic cancer cell panel viability, ATPlite luminescence, 48 h; series mostly up to 57.5 µM. The method in brief: as §2
A further experiment relates to CAOV3. The experiment is described as above. Conditions: Gynecologic cancer cell panel viability, ATPlite luminescence, 48 h; series mostly up to 57.5 µM. Summed up: as §2
The subject of the next experiment is SKOV3. The description is as above. To be noted: Gynecologic cancer cell panel viability, ATPlite luminescence, 48 h; series mostly up to 57.5 µM. The method in brief: as §2

Records with an inconclusive call do not appear. The source made the active and inactive calls. The call rests on the fitted dose curve; in most records, active means well fitted curve in the direction sought with a large enough effect; inconclusive means small, poorly fitted or top-dose-only effect, or another doubt; inactive means no such curve, though single readings can be large; an effect the other way counts as inactive or inconclusive.
Potency means the concentration at half of the fitted maximal effect.

`Cc1cc(C)cc(OCC2CNC(=O)O2)c1` (stereo not drawn): the Potency entry in the experiment on MCC-13, in the experiment on MCC-26, with MKL-1, in the experiment on MKL-2, with UISO and in the experiment with WaGa was “inactive” each time. Moreover, the Potency result with C33A, in the experiment on CASKI, in the experiment with Es-2, in the experiment with HeLa, with Hek293T and in the experiment with JEG-3 was “inactive” throughout. The Potency result with OV90, in the experiment with PA-1 and in the experiment with Tov-21-G was “inactive” throughout.
On to `CN(C)CCC[C@@]1(c2ccc(F)cc2)OCc2cc(C#N)ccc21`, for which the Potency result in the experiment on MCC-13, in the experiment with MCC-26, with MKL-1, in the experiment with MKL-2, in the experiment on UISO and with WaGa was “inactive” throughout. For the same molecule, the Potency entry in the experiment with C33A, in the experiment on CAOV3, with CASKI, with Es-2, in the experiment with HeLa and in the experiment on Hek293T was “inactive” throughout. In addition, the Potency result with JEG-3, with PA-1, in the experiment on SKOV3 and in the experiment with Tov-21-G was “inactive” throughout.
As for `CCOC(=O)C(C#N)=C(c1ccccc1)c1ccccc1`, the Potency result in the experiment with MCC-13, with MCC-26, in the experiment on MKL-1, in the experiment with MKL-2, in the experiment on UISO and in the experiment with WaGa was “inactive” in each case. In addition, the Potency result in the experiment on C33A, with CAOV3, with CASKI, in the experiment on Es-2, with HeLa and with Hek293T was “inactive” throughout. Further, the Potency result in the experiment on JEG-3, in the experiment with PA-1, in the experiment with SKOV3 and with Tov-21-G was “inactive” throughout.
Regarding `CC(CNC1CCCCC1)OC(=O)c1ccccc1` (stereo not drawn), the Potency entry in the experiment with MCC-13, in the experiment with MCC-26, in the experiment on MKL-1, in the experiment with MKL-2, with UISO and with WaGa was “inactive” in each case. In addition, the Potency entry in the experiment with C33A, with CASKI, in the experiment with Es-2, with HeLa, in the experiment with Hek293T and in the experiment with JEG-3 was “inactive” throughout. The Potency result in the experiment on PA-1, in the experiment with SKOV3 and in the experiment on Tov-21-G was “inactive” in each case.
`COc1cc([C@H]2Oc3cc([C@H]4Oc5cc(O)cc(O)c5C(=O)[C@@H]4O)ccc3O[C@@H]2CO)ccc1O`: the Potency result in the experiment on MCC-13, with MCC-26, in the experiment on MKL-1, in the experiment on MKL-2, with UISO and in the experiment on WaGa was “inactive” each time. In addition, the Potency entry in the experiment on C33A, in the experiment with CAOV3, with CASKI, in the experiment on Es-2, with HeLa and in the experiment with Hek293T was “inactive” throughout. Further, the Potency result with JEG-3, in the experiment with OV90, in the experiment with SKOV3 and in the experiment on Tov-21-G was “inactive” throughout.
In the case of `NC(N)=NN=C(/C=C/c1ccc([N+](=O)[O-])o1)/C=C/c1ccc([N+](=O)[O-])o1`, the Potency in the experiment on MCC-13 is 2.66 µM (active); in the experiment with MCC-26, 2.66 µM (active); in the experiment with MKL-1 it was 0.376 µM (active); with MKL-2 it was 0.237 µM (active); with UISO, 0.841 µM (active); in the experiment on WaGa, 0.237 µM (active). The Potency in the experiment with C33A is 12.6 µM (active); with CAOV3 it was 6.31 µM (active); in the experiment with Es-2, 31.6 µM (active); with HeLa, 22.4 µM (active); with OV90, 15.8 µM (active); with PA-1, 7.08 µM (active). Further, the Potency in the experiment on Tov-21-G is 12.6 µM (active).
As to `COc1cc(O)c(C(=O)c2ccccc2)cc1S(=O)(=O)O`, the Potency entry in the experiment with MCC-13, in the experiment with MCC-26, in the experiment on MKL-1, in the experiment on MKL-2, with UISO and in the experiment on C33A was “inactive” throughout. For the same molecule, the Potency result in the experiment with CAOV3, in the experiment with CASKI, in the experiment with Es-2, with HeLa, with Hek293T and with JEG-3 was “inactive” each time. The Potency result in the experiment on OV90, in the experiment with PA-1, in the experiment with SKOV3 and with Tov-21-G was “inactive” each time.
`C#C[C@]1(O)CC[C@H]2[C@@H]3CCC4=CC(=O)CC[C@@H]4[C@H]3CC[C@@]21CC`: the Potency result with MCC-13, in the experiment with MCC-26, with MKL-1, in the experiment on MKL-2, in the experiment on UISO and with WaGa was “inactive” in each case. Moreover, the Potency result in the experiment with C33A, in the experiment with CASKI, in the experiment on Es-2, with Hek293T, in the experiment with JEG-3 and in the experiment with OV90 was “inactive” throughout. For the same molecule, the Potency result with SKOV3 and with Tov-21-G was “inactive” in each case. For the same molecule, the Potency in the experiment on HeLa was 3.55 µM (active).
As for `CC(=O)Nc1ncc([N+](=O)[O-])s1`, the Potency entry in the experiment with MCC-13, in the experiment with MCC-26, in the experiment with MKL-1, in the experiment on MKL-2, in the experiment with UISO and in the experiment on WaGa was “inactive” throughout. Besides, the Potency result in the experiment on C33A, in the experiment with CASKI, in the experiment on Es-2, in the experiment with HeLa, with Hek293T and with JEG-3 was “inactive” throughout. Also, the Potency result in the experiment with OV90, in the experiment on PA-1, in the experiment on SKOV3 and with Tov-21-G was “inactive” in each case.
